# Experimental data from PubChem BioAssay AID1209 (Sanford-Burnham Center for Chemical Genomics, 2008).
# The whole screen tested about 190,000 compounds, of which about 810 (0.43%) were called active. What follows is part of a selection rich in actives, with near analogues and random picks from the rest. A number with no mark means an inactive call. Rule as the data show it: active = inhibition above about 50%; inactive = the rest.
# Molecular target: Mannose-6-phosphate isomerase (Homo sapiens) (UniProt P34949)
# Test: MPI enzyme activity inhibition – biochemical, fluorescence intensity, coupled assay, primary screen (AID 1209);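 also: plate controls were DMSO vehicle for no effect and wells lacking substrate for full effect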
# Conditions: purified PMI enzyme, at 20 µM, stronger effect = higher value
# Mannose-6-phosphate isomerase (Homo sapiens), sequence (P34949 whole entry, looked up): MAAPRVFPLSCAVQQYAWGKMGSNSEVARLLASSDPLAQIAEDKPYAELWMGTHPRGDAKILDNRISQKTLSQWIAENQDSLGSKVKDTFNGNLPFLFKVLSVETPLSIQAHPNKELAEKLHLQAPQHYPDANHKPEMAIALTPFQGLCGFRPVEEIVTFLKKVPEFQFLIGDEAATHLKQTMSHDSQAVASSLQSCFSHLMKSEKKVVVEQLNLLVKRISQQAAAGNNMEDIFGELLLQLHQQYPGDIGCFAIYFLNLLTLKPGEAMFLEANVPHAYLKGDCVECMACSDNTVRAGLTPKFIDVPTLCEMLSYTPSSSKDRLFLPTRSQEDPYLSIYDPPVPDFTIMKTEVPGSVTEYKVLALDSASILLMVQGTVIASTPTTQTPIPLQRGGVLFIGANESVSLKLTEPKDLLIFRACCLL
row,Compound,inhibition
1,COc1ccc(OC)c(-c2oc3ccccc3c(=O)c2O)c1,-5.6%
2,COC(=O)CCCNc1ncccc1[N+](=O)[O-],-0.5%
3,Cc1ccc2nc(SCC(=O)N3CCOCC3)[nH]c2c1,-2.9%
4,CC[n+]1ccc(/C=C2\Sc3ccccc3N2CCCS(=O)(=O)[O-])c2ccccc21,8.2%
5,Cc1cccc(N2C(=O)SC(SC(=Nc3ccccc3)Nc3ccccc3)C2=O)c1 (configuration not stated),52.5% (active)
6,CCOC(=O)c1sc(NC(=O)C2CCCO2)c(C(=O)OCC)c1C (configuration not stated),11.4%
7,CCOC(=O)c1cccc(C(=O)OCC)n1,7.8%
8,CC(C)(C)c1ccccc1OCCCCCn1ccnc1,14%
9,Fc1ccc(NC(=S)Nc2nccs2)cc1,2.2%
10,Cc1ccc(NC(=O)CN(C)C(=O)COc2cccc3cccnc23)cc1,73% (active)
11,O=C(Nc1ccccc1)c1sccc1Oc1ccc([N+](=O)[O-])cc1F,-6%
12,CCOc1cccc(N2C(=O)CC(N(CCc3ccc(OC)c(OC)c3)C(=O)CC)C2=O)c1 (configuration not stated),57% (active)
13,Fc1ccc(C2=CC(c3ccco3)n3ncnc3N2)cc1 (configuration not stated),-42.5%
14,CCn1c(COc2ccccc2OC)nnc1SCC#N,5.9%
15,CC(=O)N1CCc2c(sc(NC(=O)c3ccc([N+](=O)[O-])o3)c2C#N)C1,59% (active)
16,Oc1ccc(/C=N/Nc2ccc(C(F)(F)F)cn2)cc1O,61.6% (active)
17,O=C1NC(=O)C(Nc2cccc3ccccc23)S1 (configuration not stated),-0.5%
18,COc1ccc(C(c2sc3nc(C)nn3c2O)N2CCCCC2)cc1 (configuration not stated),-1.5%
19,C=CCNc1nc(N2CCOCC2)c(C#N)c2c1CN(C)CC2,9.5%
20,Cc1ccc(-n2c(N)c(C(=O)N3CCN(C)CC3)sc2=S)cc1,2.7%
21,O=[N+]([O-])c1c(NCCCO)cc(N2CCN(Cc3ccc4c(c3)OCO4)CC2)c2nonc12,13%
22,Cc1cccnc1Nc1nc(-c2ccc(O)cc2)cs1,-10.5%
23,CCC(=O)NC(=S)Nc1ccc(NC(=O)COc2ccc(Cl)cc2Cl)cc1,5.1%
24,COc1ccc(/C=N/NC(=O)CCN2CCN(c3ccccc3)CC2)c(OC)c1OC,-3.2%
25,O=[N+]([O-])c1cccc(-c2cn(-c3ccccc3)c(=S)[nH]2)c1,-9.5%
26,C=CCn1c(SCC(=O)N2N=C(c3ccco3)CC2c2ccco2)nnc1-c1ccncc1 (configuration not stated),57.4% (active)

row,Compound,inhibition
1,O=S(=O)(c1ccc(Cl)cc1)c1cnc2ccccc2n1,-6.4%
2,O=C(CCNc1ccc(F)cc1)c1cccc([N+](=O)[O-])c1,47.5%
3,CC(=O)c1cc2cc(O)ccc2o1,3.2%
4,COc1cc(N=C(N)N=C(N)N)cc(OC)c1,-0.7%
5,O=C1/C(=C/Nc2ccc3c(c2)OCO3)CCc2ccccc21,96.4% (active)
6,COc1ccc(C(O)c2nccn2Cc2ccccc2)cc1OC (configuration not stated),9.1%
7,CC(C)CCCNc1nc(N2CCOCC2)nc(N2CCOCC2)n1,3.3%
8,O=[N+]([O-])c1c(NCCO)cc(N2CCC3(CC2)OCCO3)c2nonc12,60.3% (active)
9,CCOC(=O)C1CCN(S(=O)(=O)Cc2ccccc2)CC1,-11.2%
10,CCn1c(SCc2nc3ccccc3[nH]2)nnc1-c1ccc(OC)cc1,6.6%
11,Cc1ccccc1N=Cc1cc2c(cc1[N+](=O)[O-])OCO2,22.6%
12,CCOc1ccccc1NC(=O)c1ccc(NC(=O)c2ccco2)cc1,-12.3%
13,C/C(=C\C(=O)O)C(=O)Nc1nccs1,-3.3%
14,C=CCn1c(SCC(=O)N2CCCCC2)nnc1-c1ccncc1,-1.3%
15,Cc1nnc(SCC(=O)c2ccc([N+](=O)[O-])cc2)s1,2.6%
16,COc1ccc(CC(=O)N2CCN(C(=O)Cc3ccc(OC)cc3)CC2)cc1,7.3%
17,Cc1cccc(NC(=O)CC2S/C(=N/c3nccs3)N(C)C2=O)c1 (configuration not stated),-1.9%
18,O=C1/C(=C/c2cccnc2)SC(=NCc2ccccc2)N1Cc1ccccc1,7.3%
19,COC(=O)C(N)Cc1ccc(O)c(O)c1 (configuration not stated),56.9% (active)
20,O=C(CSC1CC(=O)N(c2ccc(C(=O)O)cc2)C1=O)Nc1ccc(Cl)cc1 (configuration not stated),-7.6%
21,O=C(CSc1ncnc2ccccc12)c1ccc2c(c1)OCCO2,9.1%
22,O=C(CCN1CCOCC1)c1ccccc1,-1.6%
23,CC(C)(C)C1=CC(=Nc2ccccc2N)C=C(C(C)(C)C)C1=O,-7.3%
24,COc1ccc(N/C=C2\CCc3ccccc3C2=O)cc1,97.9% (active)
25,COc1cc(C(=O)O/N=C2/C=C(C)C(=O)C=C2C)cc(OC)c1OC,29.1%
26,CNC(=O)/C(C#N)=C/c1ccc(-c2ccc(OC)cc2[N+](=O)[O-])o1,28.2%

row,Compound,inhibition
1,CC(C)(Cl)C1Cc2cc3ccc(=O)oc3cc2O1 (configuration not stated),6.2%
2,O=C1CC(c2ccc(O)cc2)Oc2cc(O)cc(O)c21 (configuration not stated),11.5%
3,CCOc1ccc(/C=C/C(O)=C2/C(=O)NC3(C)CC2c2ccccc2O3)cc1OC (configuration not stated),-21.3%
4,CC1CCN(Cc2c(O)ccc3c(=O)c(-c4nc5ccccc5s4)c(N)oc23)CC1,11.2%
5,CN(CCO)c1cc(N2CCC3(CC2)OCCO3)c2nonc2c1[N+](=O)[O-],6%
6,CN1CCN(Cc2cc(Cl)c3cccnc3c2OC(=O)c2cccs2)CC1,15.8%
7,CCOC(=O)c1sc(NC(=O)CSc2nnc(Cc3ccccc3)o2)c(C#N)c1C,72.4% (active)
8,Cc1sc(NC(=S)NC(=O)c2ccco2)c(C#N)c1C,4.5%
9,CC1=C(C)/C(=N\OC(=O)/C=C/c2ccccc2)C=CC1=O,7.2%
10,Cn1c(SCC(=O)N2CCN(c3ccccc3)CC2)nnc1-c1ccco1,4.2%
11,N#CCc1c(C#N)c(N)nc(N2CCCC(O)C2)c1C#N (configuration not stated),10%
12,O=c1[nH]c(CSc2nnc(COc3ccccc3)n2-c2ccccc2)nc2ccccc12,-3.6%
13,COc1ccc(NC(=O)Nc2ccccc2SC)c(OC)c1,16.5%
14,Cc1ccc2nsnc2c1N,8.5%
15,CCC(C)c1ccc(O)c(N)c1 (configuration not stated),26.6%
16,Cc1sc2nc(CSc3ccccc3)nc(N3CCC(C(N)=O)CC3)c2c1C,13.3%
17,Cc1cccc(C(=O)Nc2ncc(CN3CCOCC3)s2)c1,4.7%
18,COc1ccc(CNC(=O)CCCNS(=O)(=O)c2cccc3nonc23)cc1,13%
19,O=C(CSc1nnc2ccccn12)NNC(=O)c1ccccc1,-2.1%
20,CCOC(=O)c1c(C)oc2c1c(C(c1ccccc1)N1CCOCC1)c(O)c1ccccc12 (configuration not stated),37%
21,CCOC(=O)N1CCC(N2Cc3cccc(C(=O)Nc4cccc(F)c4)c3C2=O)CC1,-24.4%
22,NC1=NC2CS(=O)(=O)CC2S1 (configuration not stated),2.4%
23,O=C(N/N=C\c1ccc(-c2ccccc2[N+](=O)[O-])o1)C1COc2cc3ccccc3cc2O1 (configuration not stated),70.2% (active)
24,CN(C)S(=O)(=O)c1cccc(N2C(=O)CC3(CCCCC3)CC2=O)c1,2%
25,CN(C)CCCN(C(=O)COc1ccc(Cl)cc1)c1nc2ccc(F)cc2s1,-8%
26,Cc1ccc(-c2nnc(-c3ccc(NC(=O)c4ccco4)cc3)o2)cc1,75.9% (active)

row,Compound,inhibition
1,Nc1ccc2c(c1)OC1(CCCCC1)O2,55.6% (active)
2,Oc1ccc(Br)cc1C=Nc1ccc2c3c(cccc13)CC2,38.4%
3,CC(C)Oc1ccc(OCCn2c(=S)[nH]c3c(N)ncnc32)cc1,54.9% (active)
4,CC(=O)c1c(C)nc(-c2ccc(OCC(=O)Nc3ccccc3)cc2)n1O,-7.9%
5,CC(C)c1ccc(CN2CC(C(=O)O)CC2=O)cc1 (configuration not stated),-7%
6,O=C(CN1CCN(Cc2ccccc2)CC1)N1CCCCCC1,60.7% (active)
7,CCOc1ncccc1C(=O)OCC(=O)c1cc(OC)ccc1OC,-1.1%
8,O=C(Nc1cc(S(=O)(=O)N2CCOCC2)ccc1N1CCCCC1)c1cc(-c2ccccn2)nc2ccccc12,52.8% (active)
9,O=[N+]([O-])c1cccc(-c2noc(COc3ccccc3)n2)c1,57.3% (active)
10,CCOC(=O)c1nnc(-c2ccccc2)nc1Oc1ccc(Cl)cc1,2.2%
11,CC(=O)C1=C(c2ccccc2)NC(=S)NC1c1ccc(O)c(O)c1 (configuration not stated),44.9%
12,CCn1c(SCC(=O)Nc2cc(C)on2)nc2c(c1=O)SC(C)C2 (configuration not stated),8.4%
13,CC1=C(C(=O)Nc2ccccc2C)C2(CCCCC2)C(C(N)=O)C(=S)N1 (configuration not stated),-53.8%
14,COc1ccc(-c2oc(NC(=O)CSc3nncn3C)c(C#N)c2-c2ccc(OC)cc2)cc1,7.6%
15,CC1(C)CC(=O)C(C2=NC(C)(C)Cc3ccccc32)=C(O)C1,-4%
16,S=C(NCC1CCCO1)Nc1cccc(Cl)c1 (configuration not stated),-4.4%
17,CC(C)N1C(=O)S/C(=C/c2ccc(Sc3nc4ccccc4[nH]3)o2)C1=O,26.5%
18,COc1ccc(CC2(C)OC(c3ccc(Cl)cc3)=NN2C(C)=O)cc1 (configuration not stated),19%
19,Clc1nssc1=Nc1ccccc1,57% (active)
20,CC1=CC(=Nc2c(C)n(C)n(-c3ccccc3)c2=O)C=C(C)C1=O,83.8% (active)
21,OCCCc1ccc(O)c(O)c1,35.2%
22,CCN(CC)S(=O)(=O)c1cccc(C(=O)N/N=C/c2ccc(O)c(O)c2O)c1,77.7% (active)
23,Cc1ccc(S(=O)(=O)ON=C2CCN(S(=O)(=O)c3ccccc3)CC2)cc1,8%
24,COc1cc(O)c(C(C)=O)cc1OC,-15.9%
